Values joined by “and” are separate entries in the source; they are usually repeats but may differ in a detail not shown here. Equal entries are not always repeated. Values without a mark were called inactive. Inconclusive results are not listed. Where a call stands in place of a potency, no number is given. Active and inactive are the calls of the source. Unless noted, calls come from the whole dose curve; as a rule, active = well fitted curve in the direction sought with a large enough effect in the repeat runs; inconclusive = weak or mixed curves; inactive = no such curve, though single readings can be large; an effect the other way counts as inactive or inconclusive.
Assays:
[1] = qHTS assay for small molecules that induce genotoxicity in human embryonic kidney cells expressing luciferase-tagged ATAD5 (AID 651632); note: nearly all actives have a fitted effect of over 15% in size
Outline: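 A rise in luciferase signal from ATAD5-tagged HEK293T cells marks genetic stress. Cells were exposed to compounds for 16 hr at 37C, 5% CO2, then luciferase was quantified after a 30 min room-temperature incubation with Amplite.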

[2] = qHTS assay for small molecule agonists of the p53 signaling pathway - cell viability (AID 651633; calls by dose curve; note: nearly all actives have a fitted effect of over 30% in size; note: potency is the fitted concentration of half-maximal effect)
Outline: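 Viability counter-read: CellTiter-Glo luminescence (30 min, room temperature) in the same p53RE-bla plates. These plates had been exposed to compounds for 16 h at 37 C.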

[3] = qHTS assay for small molecules that induce genotoxicity in human embryonic kidney cells expressing luciferase-tagged ATAD5 - cell viability (AID 651634; calls by dose curve; note: nearly all actives have a fitted effect of over 25% in size)
Outline: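 Cytotoxicity counter-readout: after 15.5 hr compound treatment at 37C, live-cell protease activity in ATAD5-luciferase HEK293T cells measured by CellTiter-Fluor fluorescence, 30 min development at 37C.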

[4] = qHTS assay for small molecule disruptors of the mitochondrial membrane potential - cell viability (AID 720634; calls by dose curve;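 note: human HepG2 liver cancer cells; series mostly up to about 83 µM; nearly all actives have a fitted effect of over 20% in size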)
Outline: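 Cytotoxicity was quantified from ATP content by CellTiter-Glo luminescence in the same wells as the MMP dye read-out. HepG2 (2,000 cells/well) were plated overnight and exposed to compounds for 1 hr at 37 C.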

[5] = qHTS assay for small molecule disruptors of the mitochondrial membrane potential (AID 720635); note: potency is the fitted concentration of half-maximal effect
Outline: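 Mitochondrial membrane potential tracked with Mito-MPS dye, red aggregates (ex 540/em 590 nm) against green monomers (ex 490/em 535 nm). Compound treatment 1 hr at 37C, dye 30 min in HepG2.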

[6] = qHTS assay to test for compound auto fluorescence at 590 nm (red) in HepG2 cells (AID 720674)
Outline: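 We screened compounds on adherent HepG2 cells, incubating them for an hour at 37 C in 5% CO2 before reading emission at 590 nm under 540 nm excitation; values reflect equivalence to Rose Bengal sodium fluorescence.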

[7] = qHTS assay to test for compound auto fluorescence at 535 nm (green) in HepG2 cells (AID 720675)
[8] = qHTS assay to test for compound auto fluorescence at 460 nm (blue) in HEK293 cells (AID 720678)
Outline: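 HEK293, 2,000 cells/well, 10% dialyzed FBS; attach 4-5 hr 37C; pin compound or DMSO; o/n 37C/5% CO2; fluorescence 405/460 nm; triamterene-equivalent units.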

[9] = qHTS assay to test for compound auto fluorescence at 590 nm (red) in HEK293 cells (AID 720679)
Outline: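 Intensity at 540nm excitation and 590nm emission is reported as Rose Bengal sodium-equivalent autofluorescence. Measurements followed overnight exposure (37C, 5% CO2) of HEK293 cells, 2,000 per well, to 23 nL compound.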

[10] = qHTS assay to test for compound auto fluorescence at 535 nm (green) in HEK293 cells (AID 720680)
[11] = qHTS assay to test for compound auto fluorescence at 460 nm (blue) in HEK293 cell free culture (AID 720681)
Outline: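 Blue fluorescence (Ex 405/Em 460 nm, triamterene-equivalent) was read immediately after pin transfer of compound or DMSO into medium (DMEM, 10% FBS) without cells.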

[12] = qHTS assay to test for compound auto fluorescence at 535 nm (green) in HEK293 cell free culture (AID 720682)
Outline: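 Each library compound, or DMSO control, is added by pintool to medium alone, comprising DMEM and 10% FBS. Emission at 535 nm following 485 nm excitation is quantified against fluorescein.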

[13] = qHTS assay to test for compound auto fluorescence at 590 nm (red) in HEK293 cell free culture (AID 720683)
Outline: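 Red-channel autofluorescence of compounds in culture medium (DMEM, 10% FBS), no cells, measured at 540/590 nm. Rose Bengal sodium is the reference fluorophore for equivalence.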

[14] = qHTS assay to test for compound auto fluorescence at 590 nm (red) in HepG2 cell free culture (AID 720684)
Outline: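 No cells present: MEM + 10% FBS only. Compound pinned in, red label read (540/590 nm). Activity = fluorescence equivalent to Rose Bengal sodium.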

[15] = qHTS assay to test for compound auto fluorescence at 460 nm (blue) in HepG2 cell free culture (AID 720685)
Outline: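 Cell-free plates of MEM plus 10% FBS received 23 nL compound or DMSO vehicle; blue-channel (405/460 nm) intensity scored against triamterene as reference fluorophore.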

[16] = qHTS assay to test for compound auto fluorescence at 535 nm (green) in HepG2 cell free culture (AID 720686)
[17] = qHTS assay to test for compound auto fluorescence at 460 nm (blue) in HepG2 cells (AID 720687)
Outline: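 Blue-channel autofluorescence (Ex/Em 405/460 nm, triamterene-equivalent) was measured after 1 hr compound exposure at 37 C, 5% CO2. Cells were HepG2, plated overnight at 37 C in MEM plus 10% FBS.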

[18] = molecular target: Glucocorticoid receptor (Homo sapiens) (UniProt P04150); experiment: qHTS assay to identify small molecule agonists of the glucocorticoid receptor (GR) signaling pathway (AID 720691; active = well fitted activation curve with a large enough effect in the signal ratio in the repeat runs, not every such curve was filed as active; the % refers to the signal ratio)
Outline: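 Agonist-mode qHTS in HeLa cells stably expressing a glucocorticoid-response-element beta-lactamase reporter. Fluorescence intensity read with FRET substrate (2 h, room temperature) after 18 h compound treatment at 37 C.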

[19] = molecular target: Glucocorticoid receptor (Homo sapiens) (UniProt P04150); experiment: qHTS assay to identify small molecule antagonists of the glucocorticoid receptor (GR) signaling pathway (AID 720692; active = well fitted inhibition curve with a large enough effect in the signal ratio in the repeat runs, not every such curve was filed as active; the % refers to the signal ratio; note: potency is the fitted concentration of half-maximal effect)
Outline: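 Inhibition of dexamethasone-driven (5 nM final) beta-lactamase expression was measured in GRE-reporter HeLa cells over 18 h at 37C. Fluorescence was read after 2 h with the B/G FRET substrate at room temperature.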

[20] = qHTS assay for small molecule agonists of the p53 signaling pathway (AID 651631; calls by dose curve; note: nearly all actives have a fitted effect of over 15% in size)
Outline: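 Beta-lactamase reporter activity under p53 response elements was quantified in HCT-116 cells by FRET fluorescence, following 16 h incubation with test compounds at 37 °C and 2 h substrate development at room temperature.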

Sequence of Glucocorticoid receptor (Homo sapiens) (P04150 whole entry, looked up): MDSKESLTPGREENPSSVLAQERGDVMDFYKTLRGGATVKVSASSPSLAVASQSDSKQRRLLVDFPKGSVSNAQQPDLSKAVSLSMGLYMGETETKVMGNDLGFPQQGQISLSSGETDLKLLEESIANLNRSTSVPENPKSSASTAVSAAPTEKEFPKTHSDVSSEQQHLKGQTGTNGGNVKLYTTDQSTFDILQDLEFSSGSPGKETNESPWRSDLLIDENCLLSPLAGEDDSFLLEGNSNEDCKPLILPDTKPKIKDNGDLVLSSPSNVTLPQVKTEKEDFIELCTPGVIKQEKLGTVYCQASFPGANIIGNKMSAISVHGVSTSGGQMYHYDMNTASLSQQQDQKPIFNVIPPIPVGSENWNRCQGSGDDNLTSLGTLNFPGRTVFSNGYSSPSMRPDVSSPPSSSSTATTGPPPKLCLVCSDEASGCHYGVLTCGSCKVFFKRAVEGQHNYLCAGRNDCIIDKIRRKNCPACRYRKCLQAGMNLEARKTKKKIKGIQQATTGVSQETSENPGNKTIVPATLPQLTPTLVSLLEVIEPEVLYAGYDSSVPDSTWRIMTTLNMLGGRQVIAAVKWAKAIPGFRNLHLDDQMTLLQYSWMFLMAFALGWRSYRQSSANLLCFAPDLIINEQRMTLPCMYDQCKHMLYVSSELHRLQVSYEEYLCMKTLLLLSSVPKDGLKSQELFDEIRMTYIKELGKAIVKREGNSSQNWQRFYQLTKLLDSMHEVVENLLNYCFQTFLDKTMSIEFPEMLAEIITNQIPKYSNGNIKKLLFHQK

## N#CCCSCCC#N
[1]
  Potency: inactive
[2]
  Potency: inactive
[3]
  Potency: inactive
[4]
  Potency: inactive
[5]
  Potency: inactive
[6]
  outcome: inactive
[7]
  outcome: inactive
[8]
  Potency: inactive
[9]
  outcome: inactive
[10]
  outcome: inactive
[11]
  Potency: inactive
[12]
  outcome: inactive
[13]
  outcome: inactive
[14]
  outcome: inactive
[15]
  Potency: inactive
[16]
  outcome: inactive
[17]
  Potency: inactive
[18]
  Potency: inactive
[19]
  Potency: inactive

## N#CNC#N
[20]
  Potency: inactive
[2]
  Potency: inactive
[3]
  Potency: inactive
[4]
  Potency: inactive
[6]
  outcome: inactive
[7]
  outcome: inactive
[8]
  Potency: inactive
[9]
  outcome: inactive
[10]
  outcome: inactive
[11]
  Potency: inactive
[12]
  outcome: inactive
[13]
  outcome: inactive
[14]
  outcome: inactive
[15]
  Potency: inactive
[17]
  Potency: inactive
[18]
  Potency: inactive
[19]
  Potency: inactive

## CC(C)CCCCCCCOP(=O)(Oc1ccccc1)Oc1ccccc1
[20]
  Potency: inactive
[2]
  Potency: inactive
[6]
  outcome: inactive
[7]
  outcome: inactive
[8]
  Potency: inactive
[9]
  outcome: inactive
[10]
  outcome: inactive
[11]
  Potency: inactive
[12]
  outcome: inactive
[13]
  outcome: inactive
[14]
  outcome: inactive
[15]
  Potency: inactive
[16]
  outcome: inactive
[17]
  Potency: inactive
[18]
  Potency: inactive
[19]
  Potency: inactive

## BrCBr
[20]
  Potency: inactive
[2]
  Potency: inactive
[4]
  Potency: inactive
[5]
  Potency: inactive
[6]
  outcome: inactive
[7]
  outcome: inactive
[8]
  Potency: inactive
[9]
  outcome: inactive
[10]
  outcome: inactive
[11]
  Potency: inactive
[12]
  outcome: inactive
[13]
  outcome: inactive
[14]
  outcome: inactive
[16]
  outcome: inactive
[17]
  Potency: inactive
[18]
  Potency: inactive

## Clc1ccc(C(c2ccc(Cl)cc2)C(Cl)(Cl)Cl)cc1
[1]
  Potency: inactive
[2]
  Potency: 26.6 µM (active) and 48.9 µM (active) and 27.3 µM (active)
[3]
  Potency: inactive
[4]
  Potency: inactive
[5]
  Potency: 21.1 µM (active) and 19.5 µM (active) and 15.4 µM (active)
[6]
  outcome: inactive
[7]
  outcome: inactive
[8]
  Potency: inactive
[9]
  outcome: inactive
[10]
  outcome: inactive
[11]
  Potency: inactive
[12]
  outcome: inactive
[13]
  outcome: inactive
[15]
  Potency: inactive
[16]
  outcome: inactive
[17]
  Potency: inactive
[19]
  Potency: 43.6 µM (active)

## Cc1cc(C)cc(OP(=O)(Oc2cc(C)cc(C)c2)Oc2cc(C)cc(C)c2)c1
[20]
  Potency: inactive
[1]
  Potency: inactive
[2]
  Potency: inactive
[3]
  Potency: inactive
[6]
  outcome: inactive
[7]
  outcome: inactive
[8]
  Potency: inactive
[9]
  outcome: inactive
[10]
  outcome: inactive
[11]
  Potency: inactive
[12]
  outcome: inactive
[13]
  outcome: inactive
[15]
  Potency: inactive
[16]
  outcome: inactive
[17]
  Potency: inactive
[18]
  Potency: inactive
